# A selection: hits, their analogues and other compounds. The true share with any hit is near 7.1%.
# Lassa entry: Lassa virus entry inhibition; Lassa virus pseudotyped entry inhibition, cell-based qHTS; Potency, µM (highest dose often 49.2 µM), inactives show top-dose activity change, negative = inhibition, most hits filed as inhibitors; hit rate 4.1% among 18,000
# MARV entry inh: inhibitors of Marburg virus binding or entry into cells. hit rate 6.5% among 18,000. Potency, µM (doses to about 49.2 µM), without a hit: at the highest dose activity change, negative = inhibition, hits mostly inhibitors. Marburg virus pseudotype entry/binding inhibition, cell-based
# * marks the source's active call; other numbers are inactive results; ? = inconclusive; . = not tested or not shown; ! = a repeat was not active; [ ] = another dose, or the depositor's remark. The call rests on the fitted dose curve; tested in HEK293 cells. On the % scale 0 is the no-effect control and ±100 the full control effect; potency means the concentration at half of the fitted maximal effect.
SMILES,Lassa entry,MARV entry inh
O=C(NCc1nnc2n1CCN(Cc1ccnc3ccccc13)CC2)c1cccc(F)c1,-6%,-25%
Cc1ccc(C2CC(=O)Oc3cc4c(cc32)OCO4)cc1 (centres undefined),-6%,15%
CC(C)(C)CC(C)(C)c1ccc(O)cc1,?,45µM*!
COc1ccc2[nH]c3c(c2c1)CCN=C3C,5%[17.8 µM],?
CC(=O)c1ccc(C(=O)NCC2Cc3cccc(-c4ncccn4)c3O2)cc1 (centres undefined),4%,?
O=C1CCN(Cc2cccc(C(F)(F)F)c2)CCN1Cc1ccccn1,-17%,?
CN1C(=O)CCS(=O)(=O)[C@H]1c1ccc(Cl)cc1,3%,7%
C=CCN=C1NC(c2cccc(C(F)(F)F)c2)C(C(=O)OC)=C(C)N1Cc1ccccc1 (centres undefined),.,-25%[8.59 µM]
O=C(O)c1cccnc1Nc1cccc(C(F)(F)F)c1,21%,28%
COc1cc(C=NNc2ncnc3c2cnn3-c2ccccc2)ccc1O,?,14µM*
CN1CCC(=C2c3ccccc3CC(=O)c3sccc32)CC1,?,7.1µM*!
COc1ccc(-c2cc(=O)c3c(O)cc(O)c(-c4cc(-c5cc(=O)c6c(O)cc(OC)cc6o5)ccc4OC)c3o2)cc1,-3%,-11%
CCCCCCOC(=O)c1cccnc1,-5%,12%
O=S1CCN(Cc2ccc(-c3ccc4ncnc(Nc5ccc(OCc6ccccc6)c(Cl)c5)c4c3)o2)CC1,-36%,?
CO[C@H]1C[C@H](O[C@H]2[C@H](C)O[C@@H](O[C@@H]3/C(C)=C/C[C@@H]4C[C@@H](C[C@]5(C=C[C@H](C)[C@@H](C6CCCCC6)O5)O4)OC(=O)[C@@H]4C=C(C)[C@@H](O)[C@H]5OC/C(=C\C=C\[C@@H]3C)[C@]54O)C[C@@H]2OC)O[C@@H](C)[C@@H]1O,10µM*,8.9µM*
O=C(CCCCCCCCCCCCC1CCCC1)Nc1ccc(S(=O)(=O)c2ccc(NC(=O)CCCCCCCCCCCCC3CCCC3)cc2)cc1,-10%,25%
Cc1cc2nc3ccc(=[N+](C)C)cc-3sc2cc1N,22µM*,13µM*
Cc1cccc(C(=O)N2CCC(=O)N([C@H](COCc3ccccc3)Cc3ccccc3)CC2)c1,?,-19%
CC[n+]1c(/C=C/N(C)c2ccccc2)n(-c2ccccc2)c2ccc(-c3nc4ccccc4s3)cc21,3.2µM*,2µM*
CC(C)NC(=O)OC[C@@H]1CSCCS(=O)(=O)N1,.,19%
COc1ccc2ccccc2c1CN1CCC2(CCC(CNC(=O)c3ccccc3)O2)CC1 (centres undefined),-11%,13µM*
COc1cc(CNCc2cc3ccc(F)cc3nc2N2CCOCC2)cc(OC)c1OC,-10%,-9%
O=C(O)Cc1ccc(O)c(O)c1,-18%,8%
Oc1ccc(Cl)cc1Cc1ccccc1,25µM*,-16%[107 µM]
c1ccc2c(c1)OC[C@@H](C1=NCCN1)O2,?,11µM*
SMILES,Lassa entry,MARV entry inh
CC(=O)Nc1c(I)c(C(=O)O)c(I)c(N(C)C(C)=O)c1I,-6%,27%
Cc1ccc(C(=O)OC[C@H]2O[C@H](Cl)C[C@H]2OC(=O)c2ccc(C)cc2)cc1,-6%[8.59 µM],1%[8.59 µM]
CN1CC[C@@]2(c3cccc(O)c3)Cc3nc4ccccc4cc3C[C@H]2C1,-4%,18µM*
COc1ccc(C(=O)OC2CC3CC[C@H](C2)N3C(C)=O)cc1OC (some centres undefined),-1%,1%
FC(F)(F)c1cccc(-c2nn3ncccc3c2-c2ccnc(Nc3ccc4c(c3)OCCO4)n2)c1,.,4µM*
OCC1OC(n2cnc3c(Cl)nc(Cl)nc32)C(O)C1O (centres undefined),-28%,?
COc1ccc(OC)c(CC(C)N)c1 (centres undefined),3%[107 µM],4%[107 µM]
Nc1ccccc1,-10%,-3%
C=C(C)[C@H]1O[C@H]2CC[C@@]3(C)[C@@](O)(CC[C@H]4[C@@H]5OC(C)(C)[C@H]6C[C@@H]7C(=C)Cc8c(Cl)cc9[nH]c(c5c9c8[C@@]76O)[C@@]43C)[C@]23O[C@@H]3[C@H]1O,25µM*,?
OC(c1ccc2c(c1)CN(Cc1c[nH]c3ccccc13)CCO2)c1ccccn1 (centres undefined),5%,-18%
Cc1c(C(=O)N(C)C2CCOC2)cnn1-c1ncc2c(n1)-c1ccccc1CCC2 (centres undefined),-3%,82%
CN1CCN(C(c2ccccc2)c2ccccc2)CC1,11µM*!,11µM*!
COc1cc(C2CC(=O)Oc3cc4c(cc32)OCO4)cc(OC)c1OC (centres undefined),0%,-14%
COc1ccc2c3c([nH]c2c1)C(C)=NCC3,-7%,?
CC(=O)O[C@H]1C[C@@H]2CC[C@@H]3[C@H](CC[C@@]4(C)[C@H]3C[C@H](N3CC[N+](C)(C)CC3)[C@@H]4OC(C)=O)[C@@]2(C)C[C@@H]1N1CC[N+](C)(C)CC1,8%,-13%
Cc1c2ccncc2c(C)c2c1[nH]c1ccccc12,0%[17.8 µM],4.5µM*
CC[C@H]1NC(=O)[C@@H](NC(=O)c2ncccc2O)[C@@H](C)OC(=O)[C@H](c2ccccc2)NC(=O)[C@@H]2CC(=O)CCN2C(=O)[C@H](Cc2ccccc2)N(C)C(=O)[C@@H]2CCCN2C1=O,-14%,8%
CC/C(=C(/CC)c1ccc(O)cc1)c1ccc(O)cc1,3.5µM*,?
C=CCNC(=O)N1CCc2nc(-c3ccc(OC)cc3C)c3c(c2C1)CO[C@@H](c1ccccc1)C3,6%[8.59 µM],-42%[8.59 µM]
c1ccc(CCc2nc(-c3ccccc3)oc2Nc2ccc3ccccc3c2)cc1,14%[8.59 µM],-22%[8.59 µM]
Cc1cnc(C)c(-c2ccc(O)c(CN3CCN(C=O)CC3)c2)n1,3%,12%
O=c1c(-c2cc(O)c(O)c(O)c2)coc2cc(O)c(O)c(O)c12,-1%,?
COc1cccc2c1C(=O)c1c(O)c3c(c(O)c1C2=O)C[C@@](O)(C(=O)CO)C[C@@H]3O[C@H]1C[C@H](N)[C@H](O[C@@H]2CCCCO2)[C@H](C)O1,1.1µM*,1.3µM*
CCN(CC)CCO[C@H]1CC[C@@]2(C)C(=CC[C@@H]3[C@H]2CC[C@]2(C)C(=O)CC[C@H]32)C1,-23%,13µM*
C=CCN1[C@H](COCc2ccccc2)C=CS1(=O)=O,17%,5%
SMILES,Lassa entry,MARV entry inh
C#CCN1CC(=O)N(COC(=O)C2C(C=C(C)C)C2(C)C)C1=O (centres undefined),-7%,-6%
CN1CC[C@@H]2CN3CCc4cccc(c43)[C@@H]2C1,-1%,3%
c1coc(-c2ccccc2CN2CCOc3ccc(CN4CCOCC4)cc3C2)c1,6%,-17%
CCOC(=O)c1ccc(O)cc1,7%,13%
Cc1cccc(CN2CCN(C(c3ccccc3)c3ccc(Cl)cc3)CC2)c1 (centres undefined),?,7.1µM*
COC(=O)[C@@H]1C[C@H](NC(=O)c2ccccn2)CN1Cc1cccc2ccccc12,-2%,1%
CC[C@H](C)[C@@H](NC(=O)O[C@H]1C(=O)c2cc(OC)ccc2O[C@@H]1c1ccc(OC)c(Br)c1)C(=O)OC,1%,17%
COC(=O)c1cc(CNC(=O)c2cccc(F)c2)cc(NC(=O)c2ccccc2OC)c1,?,141µM*
CCN(CCO)CCCC(C)Nc1ccnc2cc(Cl)ccc12 (centres undefined),-17%,1.3µM*
CC(C)(O)C1CC[C@@]2(C)C3CCC4[C@@]5(C)CCCC(C)(C)C5C(O)C[C@]4(C)[C@]3(C)CC[C@@H]12 (some centres undefined),-4%,8%
Cc1ccc(-c2c(C)cc3oc(=O)cc(-c4ccccc4)c3c2C)cc1,?,-17%
CCCCc1ccc2nc(NC(=O)OC)[nH]c2c1,-3%[17.8 µM],-16%[17.8 µM]
COC(=O)C1=C(C)NC(C)=C(C(=O)O[C@@H]2CCCN(Cc3ccccc3)C2)[C@@H]1c1cccc([N+](=O)[O-])c1,?,14µM*
CC1(C)CC2C1CCC1(C)OC1CCC2(C)O (centres undefined),-3%,-6%
CCCCC[C@@H](O)C1C(=O)OC(C)[C@H](O)/C=C/C=C/C=C/C=C/C=C(\C)C(O)C(O)C(O)C[C@H](O)C[C@H](O)C[C@H](O)C[C@H](O)C[C@@H]1O (some centres undefined),-5%,16µM*!
COc1ccc2cc(CNCc3ccccc3Cl)c(N3CCCC(CO)C3)nc2c1 (centres undefined),-2%,27%

# Screens: PubChem BioAssay, National Center for Advancing Translational Sciences (NCATS)
